± gives the standard deviation of the averaged measurements. Of roughly 5,400 targets only a part is listed; those with the largest changes were picked by preference.
Compound: Nc1nc2c(ncn2[C@@H]2O[C@H](COP(=O)(O)OP(=O)(O)OP(=O)(O)O)[C@@H](O)[C@H]2O)c(=O)[nH]1 [guanosine triphosphate]
Assay: NP40-soluble protein abundance relative to vehicle (solubility fold change) (ratio); higher = more soluble protein in presence of GTP
Description: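 Solubility proteome profiling in Jurkat crude lysate. Lysate was treated with Mg-GTP (0.1-10 mM) for 10 min at room temperature and 3 min at 37 °C, then solubilised with 0.8% NP40 and benzonase, followed by ultracentrifugation. Proteins were quantified by TMT10 LC-MS/MS; the value is the NP40-soluble abundance relative to the NP40-processed vehicle, from 3 independent experiments.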

UniProt Q9HD33|Q9HD33-2
NP40-soluble protein abundance (concentration: 0.1mM): 1.01 ± 0.017 | NP40-soluble protein abundance (concentration: 0.5mM): 1.16 ± 0.087 | NP40-soluble protein abundance (concentration: 1mM): 1.34 ± 0.23 | NP40-soluble protein abundance (concentration: 2mM): 1.55 ± 0.39 | NP40-soluble protein abundance (concentration: 4mM): 1.7 ± 0.52 | NP40-soluble protein abundance (concentration: 6mM): 1.86 ± 0.49 | NP40-soluble protein abundance (concentration: 8mM): 2.03 ± 0.59 | NP40-soluble protein abundance (concentration: 10mM): 2.05 ± 0.64

UniProt Q96L91|Q96L91-2|Q96L91-3|Q96L91-5
Sequence of UniProt Q96L91 (Q96L91 whole entry): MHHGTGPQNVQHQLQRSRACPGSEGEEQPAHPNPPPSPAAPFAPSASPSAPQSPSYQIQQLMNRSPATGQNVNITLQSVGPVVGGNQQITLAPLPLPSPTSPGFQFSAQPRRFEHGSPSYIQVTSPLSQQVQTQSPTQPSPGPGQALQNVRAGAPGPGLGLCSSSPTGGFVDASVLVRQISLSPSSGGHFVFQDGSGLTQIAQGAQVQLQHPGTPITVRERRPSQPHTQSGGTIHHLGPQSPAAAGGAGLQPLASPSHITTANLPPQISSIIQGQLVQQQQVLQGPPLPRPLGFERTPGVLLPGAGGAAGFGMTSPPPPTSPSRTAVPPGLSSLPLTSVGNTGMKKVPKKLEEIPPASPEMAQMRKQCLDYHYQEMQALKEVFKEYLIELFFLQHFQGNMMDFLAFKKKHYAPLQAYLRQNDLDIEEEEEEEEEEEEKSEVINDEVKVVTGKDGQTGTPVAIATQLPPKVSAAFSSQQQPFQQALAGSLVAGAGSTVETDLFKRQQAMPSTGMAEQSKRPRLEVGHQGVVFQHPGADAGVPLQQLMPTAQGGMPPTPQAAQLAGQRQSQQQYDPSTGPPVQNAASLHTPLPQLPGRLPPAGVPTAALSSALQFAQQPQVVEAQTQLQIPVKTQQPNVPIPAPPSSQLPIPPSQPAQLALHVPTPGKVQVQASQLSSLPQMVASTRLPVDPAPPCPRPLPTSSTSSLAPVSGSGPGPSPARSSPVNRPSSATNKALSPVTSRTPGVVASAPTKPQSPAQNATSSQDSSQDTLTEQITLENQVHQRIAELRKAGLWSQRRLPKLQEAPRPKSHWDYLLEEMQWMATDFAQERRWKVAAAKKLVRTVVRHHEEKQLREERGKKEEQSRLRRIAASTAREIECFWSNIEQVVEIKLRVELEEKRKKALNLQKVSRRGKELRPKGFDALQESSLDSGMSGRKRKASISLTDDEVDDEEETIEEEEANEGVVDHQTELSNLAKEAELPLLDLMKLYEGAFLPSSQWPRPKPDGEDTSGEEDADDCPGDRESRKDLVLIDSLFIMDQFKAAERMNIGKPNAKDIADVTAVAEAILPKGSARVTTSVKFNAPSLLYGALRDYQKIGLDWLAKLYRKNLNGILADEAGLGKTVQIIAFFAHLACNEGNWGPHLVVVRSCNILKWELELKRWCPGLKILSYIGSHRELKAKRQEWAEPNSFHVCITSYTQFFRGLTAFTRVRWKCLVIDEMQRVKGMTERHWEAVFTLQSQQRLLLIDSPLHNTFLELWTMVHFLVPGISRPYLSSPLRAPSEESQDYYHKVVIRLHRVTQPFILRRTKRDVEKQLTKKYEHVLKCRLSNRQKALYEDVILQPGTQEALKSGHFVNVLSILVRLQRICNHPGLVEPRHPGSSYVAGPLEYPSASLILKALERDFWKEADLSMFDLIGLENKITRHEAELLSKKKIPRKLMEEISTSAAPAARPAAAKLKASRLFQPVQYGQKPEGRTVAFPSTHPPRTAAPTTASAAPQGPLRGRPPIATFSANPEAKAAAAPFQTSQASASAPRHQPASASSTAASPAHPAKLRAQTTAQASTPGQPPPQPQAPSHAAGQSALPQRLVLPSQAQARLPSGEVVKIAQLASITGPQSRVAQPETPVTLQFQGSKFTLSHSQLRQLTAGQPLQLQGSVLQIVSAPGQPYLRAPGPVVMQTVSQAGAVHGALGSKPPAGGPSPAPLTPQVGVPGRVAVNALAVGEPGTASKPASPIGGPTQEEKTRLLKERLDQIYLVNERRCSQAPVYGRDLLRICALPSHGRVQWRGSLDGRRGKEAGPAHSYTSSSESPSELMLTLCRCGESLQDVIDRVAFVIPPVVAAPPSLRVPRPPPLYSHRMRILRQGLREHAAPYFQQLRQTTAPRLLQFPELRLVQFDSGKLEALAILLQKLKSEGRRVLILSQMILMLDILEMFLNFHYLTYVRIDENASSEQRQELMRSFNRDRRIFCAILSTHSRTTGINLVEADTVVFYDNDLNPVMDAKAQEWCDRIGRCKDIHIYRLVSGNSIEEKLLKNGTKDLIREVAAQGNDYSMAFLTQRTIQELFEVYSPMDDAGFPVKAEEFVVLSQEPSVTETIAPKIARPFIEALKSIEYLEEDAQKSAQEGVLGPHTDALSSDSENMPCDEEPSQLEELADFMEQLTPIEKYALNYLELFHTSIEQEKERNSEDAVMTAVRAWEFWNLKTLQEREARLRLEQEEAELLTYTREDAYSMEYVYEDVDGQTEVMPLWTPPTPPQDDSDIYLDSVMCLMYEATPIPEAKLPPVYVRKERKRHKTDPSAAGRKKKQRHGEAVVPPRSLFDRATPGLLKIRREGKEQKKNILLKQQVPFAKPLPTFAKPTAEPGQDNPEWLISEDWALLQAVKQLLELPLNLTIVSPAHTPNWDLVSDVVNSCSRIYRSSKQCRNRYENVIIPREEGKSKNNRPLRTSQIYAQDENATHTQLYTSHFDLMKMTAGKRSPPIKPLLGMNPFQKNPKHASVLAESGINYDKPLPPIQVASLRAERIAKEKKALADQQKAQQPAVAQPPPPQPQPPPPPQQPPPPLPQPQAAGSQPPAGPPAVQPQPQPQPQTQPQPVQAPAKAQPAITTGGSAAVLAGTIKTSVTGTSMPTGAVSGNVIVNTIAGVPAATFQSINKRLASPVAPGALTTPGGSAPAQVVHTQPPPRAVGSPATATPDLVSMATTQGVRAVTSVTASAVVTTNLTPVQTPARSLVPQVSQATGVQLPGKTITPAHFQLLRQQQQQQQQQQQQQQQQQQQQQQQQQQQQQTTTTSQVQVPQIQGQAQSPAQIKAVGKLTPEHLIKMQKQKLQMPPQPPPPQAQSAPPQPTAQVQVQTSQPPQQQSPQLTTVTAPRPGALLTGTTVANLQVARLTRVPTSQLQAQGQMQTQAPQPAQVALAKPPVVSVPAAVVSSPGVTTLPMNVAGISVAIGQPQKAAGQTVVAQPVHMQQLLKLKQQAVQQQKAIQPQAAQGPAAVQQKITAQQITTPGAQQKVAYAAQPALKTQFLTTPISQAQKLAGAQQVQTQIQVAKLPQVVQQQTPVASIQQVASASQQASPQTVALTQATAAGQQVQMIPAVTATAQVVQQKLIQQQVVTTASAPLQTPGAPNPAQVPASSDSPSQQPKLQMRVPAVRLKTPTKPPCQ
NP40-soluble protein abundance (concentration: 0.1mM): 1.03 ± 0.021 | NP40-soluble protein abundance (concentration: 0.5mM): 1.06 ± 0.04 | NP40-soluble protein abundance (concentration: 1mM): 1.12 ± 0.03 | NP40-soluble protein abundance (concentration: 2mM): 1.18 ± 0.061 | NP40-soluble protein abundance (concentration: 4mM): 1.24 ± 0.13 | NP40-soluble protein abundance (concentration: 6mM): 1.26 ± 0.14 | NP40-soluble protein abundance (concentration: 8mM): 1.32 ± 0.22 | NP40-soluble protein abundance (concentration: 10mM): 1.34 ± 0.23

PSMG3 (UniProt Q9BT73)
Sequence of UniProt Q9BT73 (Q9BT73 whole entry): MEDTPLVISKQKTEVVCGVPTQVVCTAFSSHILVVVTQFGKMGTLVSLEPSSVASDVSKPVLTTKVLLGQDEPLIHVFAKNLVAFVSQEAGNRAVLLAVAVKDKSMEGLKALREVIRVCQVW
NP40-soluble protein abundance (concentration: 0.1mM): 1.03 ± 0.027 | NP40-soluble protein abundance (concentration: 0.5mM): 1.09 ± 0.083 | NP40-soluble protein abundance (concentration: 1mM): 1.09 ± 0.058 | NP40-soluble protein abundance (concentration: 2mM): 1.07 ± 0.042 | NP40-soluble protein abundance (concentration: 4mM): 1.08 ± 0.054 | NP40-soluble protein abundance (concentration: 6mM): 0.999 ± 0.087 | NP40-soluble protein abundance (concentration: 8mM): 1.14 ± 0.087 | NP40-soluble protein abundance (concentration: 10mM): 1.04 ± 0.042

HIRIP3 (UniProt Q9BW71)
Sequence of UniProt Q9BW71 (Q9BW71 whole entry): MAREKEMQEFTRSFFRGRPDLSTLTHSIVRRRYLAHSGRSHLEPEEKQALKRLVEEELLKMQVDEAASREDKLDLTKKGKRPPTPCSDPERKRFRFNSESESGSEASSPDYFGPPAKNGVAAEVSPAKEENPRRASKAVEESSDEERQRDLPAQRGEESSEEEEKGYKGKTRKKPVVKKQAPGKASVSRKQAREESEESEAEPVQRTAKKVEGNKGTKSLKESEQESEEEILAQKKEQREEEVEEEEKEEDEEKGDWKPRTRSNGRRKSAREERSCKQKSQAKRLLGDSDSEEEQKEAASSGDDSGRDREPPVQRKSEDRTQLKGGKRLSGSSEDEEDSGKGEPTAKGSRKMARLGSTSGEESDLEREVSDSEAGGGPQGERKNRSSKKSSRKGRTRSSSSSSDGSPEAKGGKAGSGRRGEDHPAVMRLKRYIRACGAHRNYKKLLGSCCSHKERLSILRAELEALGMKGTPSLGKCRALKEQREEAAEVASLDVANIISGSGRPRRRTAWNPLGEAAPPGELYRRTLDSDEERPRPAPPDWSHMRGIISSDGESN
NP40-soluble protein abundance (concentration: 0.1mM): 0.932 ± 0.071 | NP40-soluble protein abundance (concentration: 0.5mM): 0.925 ± 0.089 | NP40-soluble protein abundance (concentration: 1mM): 1.01 ± 0.1 | NP40-soluble protein abundance (concentration: 2mM): 0.983 ± 0.15 | NP40-soluble protein abundance (concentration: 4mM): 1.04 ± 0.14 | NP40-soluble protein abundance (concentration: 6mM): 1.07 ± 0.14 | NP40-soluble protein abundance (concentration: 8mM): 1.13 ± 0.06 | NP40-soluble protein abundance (concentration: 10mM): 1.14 ± 0.094

UniProt Q9Y2C4|Q9Y2C4-3|Q9Y2C4-4
Sequence of UniProt Q9Y2C4 (Q9Y2C4 whole entry): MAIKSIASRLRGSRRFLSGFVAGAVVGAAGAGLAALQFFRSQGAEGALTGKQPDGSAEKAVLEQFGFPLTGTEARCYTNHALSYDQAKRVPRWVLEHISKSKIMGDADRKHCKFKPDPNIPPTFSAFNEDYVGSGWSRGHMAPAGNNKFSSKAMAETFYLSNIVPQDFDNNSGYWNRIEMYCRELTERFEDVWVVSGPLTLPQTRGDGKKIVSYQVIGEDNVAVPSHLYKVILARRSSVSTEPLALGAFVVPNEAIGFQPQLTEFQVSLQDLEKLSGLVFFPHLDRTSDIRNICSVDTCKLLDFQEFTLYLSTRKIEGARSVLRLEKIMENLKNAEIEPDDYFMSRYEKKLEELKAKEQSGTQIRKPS
NP40-soluble protein abundance (concentration: 0.1mM): 1.2 ± 0.083 | NP40-soluble protein abundance (concentration: 0.5mM): 1.12 ± 0.049 | NP40-soluble protein abundance (concentration: 1mM): 1.11 ± 0.083 | NP40-soluble protein abundance (concentration: 2mM): 1.14 ± 0.088 | NP40-soluble protein abundance (concentration: 4mM): 1.08 ± 0.033 | NP40-soluble protein abundance (concentration: 6mM): 1.07 ± 0.081 | NP40-soluble protein abundance (concentration: 8mM): 1.01 ± 0.034 | NP40-soluble protein abundance (concentration: 10mM): 1.03 ± 0.044
